For 8 compounds, growth results are on record in PubChem BioAssay (NCI).

What all share (assay): NCI-60 one-dose screen, 48 h (100 = growth as untreated, 0 = no growth, -100 = all killed)
Common to all, as to conditions: 10 µM unless noted

Experiment [1] relates to NCI-H23 lung.
The test system of experiment [2] is NCI-H226 lung.
Experiment [3] has as its system NCI-H322M lung.
The test system of experiment [4] is HOP-62 NSCLC.
The subject of experiment [5] is NCI-H460 lung.
For experiment [6], the system named is HOP-92 NSCLC.
For experiment [7], the system named is NCI-H522 lung.
The test system of experiment [8] is A549/ATCC NSCLC.
For experiment [9], the system named is 786-0 renal.
Experiment [10] deals with COLO 205 colon.
The subject of experiment [11] is DU-145 prostate.
In experiment [12] the test system is K-562 leukemia.
Experiment [13] has as its system MALME-3M melanoma.
The test system of experiment [14] is MDA-MB-231 breast.
Experiment [15] relates to RXF 393 renal.
For experiment [16], the system named is SF-268 CNS.
Experiment [17] relates to SF-295 CNS.
In experiment [18] the test system is SF-539 CNS.
The test system of experiment [19] is UACC-257 melanoma.
Experiment [20] deals with M14 melanoma.

About 83,000 compounds went through this panel and 20% of them were active in at least one assay; those are over-represented in the sample as a whole.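 The endpoint reported here, percent growth, reads 100 for growth as untreated, 0 for no net growth and -100 for all cells dead.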 Values without a mark were called inactive. Active and inactive are the calls of the source. The calls were made as follows: active = growth percent below 10; inactive = the rest.

As for `O=C(Nc1ccc(Nc2ncccn2)cc1)NC1C=c2ccccc2=CC1` (stereo not given), the growth in [1] was 104%; in experiment [2], 96.7%; in experiment [3] it was 111%; in experiment [4] it was 113%; in [5] it was 104%; in experiment [6], 110%. Further, the growth was 99.3% in [7]; 93.1% in experiment [8]; 104% in [9]; 123% in experiment [10]; 109% in experiment [11]; 89.1% in experiment [12]. In addition, the growth in experiment [13] is 114%; in [14] it was 91.3%; in experiment [15] it was 89.9%; in [16], 98.5%; in experiment [17], 100%; in [18], 100%. Moreover, the growth in [19] was 94.9%; in experiment [20], 111%.

With `NNC(=O)/C(=C\c1ccc([N+](=O)[O-])cc1)CC(=O)c1ccc(Cl)c(Cl)c1`, the growth was 91.6% in experiment [1]; 69.2% in experiment [2]; 84.3% in experiment [3]; 83.3% in experiment [4]; 90.5% in experiment [5]; 103% in [6]. The growth was 77.2% in experiment [7]; 78.9% in experiment [8]; 92.9% in [9]; 100% in experiment [10]; 88.7% in experiment [11]; 88.8% in experiment [12]. In addition, the growth is 94.3% in experiment [13]; 89% in experiment [14]; 97.8% in experiment [15]; 65.1% in [16]; 93.6% in [17]; 98.1% in experiment [18]. In addition, the growth is 91.1% in [19] and 85.6% in [20].

For `COc1ccc(C(=O)/C=C/c2ccc(OCc3ccccc3)c(OC)c2)cc1OC`, the growth in experiment [1] was 59.8%; in [2] it was 75.8%; in experiment [3], 43.2%; in experiment [4], 31.4%; in [5], 47%; in experiment [6], 11.5%. The growth in [7] was 28.9%; in experiment [8] it was 13.6%; in [9] it was 87.9%; in [10], 74.6%; in experiment [11], 36.7%; in experiment [12], 20.7%. Also, the growth is 56.4% in experiment [13]; 55.3% in [14]; 75.1% in experiment [15]; 43.8% in [16]; 57.1% in experiment [17]; 83.3% in experiment [18]. The values for the growth in [19] and in [20] were 63.2% and 83.1%, respectively.

On to `COc1cc2nc(-c3ccc(C(F)(F)F)cc3)cc(OCCN3CCC(O)CC3)c2cc1OC`, for which the growth in [1] is 88.9%; in experiment [2], 56.3%; in [3], 68.8%; in experiment [4], 67.8%; in experiment [5], 44.5%; in experiment [6], 71.2%. Also, the growth is 79.6% in experiment [7]; 79.2% in experiment [8]; 78.7% in [9]; 35.7% in [10]; 58.8% in experiment [11]; 61.3% in experiment [12]. In addition, the growth is 83.6% in [13]; 49.1% in experiment [14]; 61.2% in experiment [15]; 70% in experiment [16]; 80.4% in experiment [17]; 76.8% in experiment [18]. In addition, the growth in [19] was 92.3%; in [20], 25.2%.

`COc1cc2nc(-c3ccc(C(F)(F)F)cc3)cc(OCCCN3CCC(O)CC3)c2cc1OC`: the growth is 57.9% in [1]; -9.29% (active) in experiment [2]; 61.1% in [3]; 45.3% in experiment [4]; 16.5% in [5]; 19.9% in [6]. Besides, the growth is 10.5% in experiment [7]; 27.7% in experiment [8]; 42.7% in [9]; 26.5% in experiment [10]; 28.3% in experiment [11]; 6.21% (active) in [12]. Also, the growth in experiment [13] is 43.9%; in experiment [14], 11.2%; in experiment [15] it was 42.1%; in experiment [16] it was 49.9%; in [17] it was -43.5% (active); in experiment [18] it was 45.5%. Further, the growth is -8.17% (active) in experiment [19] and -55.9% (active) in experiment [20].

With `C=CCn1c(SCC(=O)Nc2ccc(C(=O)/C=C/c3cc(OC)c(OC)c(OC)c3)cc2)nnc1-c1cc(-c2ccc(S(C)(=O)=O)cc2)nc2ccccc12`, the growth was 85.6% in experiment [1]; 85.3% in experiment [2]; 93.5% in experiment [3]; 111% in experiment [4]; 97.2% in [5]; 112% in [6]. Further, the growth is 86.5% in [7]; 99.4% in experiment [8]; 93.6% in experiment [9]; 111% in experiment [10]; 94.5% in experiment [11]; 50.5% in experiment [12]. Further, the growth in [13] is 89.3%; in experiment [14], 77.7%; in experiment [15], 60.9%; in experiment [16], 86.9%; in [17], 97.4%; in [18], 86%. Further, the growth was 102% in [19] and 88.8% in [20].

With `CC(=O)CCSc1ccc(OC(C)=O)cc1`, the growth in experiment [1] was 100%; in experiment [2], 101%; in experiment [3], 103%; in [4] it was 98%; in experiment [5] it was 106%; in experiment [6] it was 79.8%. Besides, the growth in [7] is 82.3%; in [8], 88.3%; in experiment [9] it was 100%; in experiment [10], 116%; in [11], 108%; in experiment [12], 96.1%. Also, the growth in [13] was 115%; in experiment [14] it was 91.7%; in experiment [15], 109%; in [16], 96.4%; in experiment [17] it was 105%; in experiment [18] it was 97.3%. The growth is 88.1% in experiment [19] and 103% in [20].

For `COc1ccc2c(/C=C3/C(=O)NC(=S)NC3C)cc(=O)oc2c1` (stereo not given), the growth in experiment [1] is 98.9%; in [2], 96.7%; in experiment [3], 93.1%; in [4], 92.8%; in [5], 105%; in experiment [6], 93%. Moreover, the growth in [7] was 82.3%; in experiment [8], 88.9%; in experiment [9] it was 95.8%; in experiment [10] it was 101%; in experiment [11], 108%; in experiment [12], 98.1%. Besides, the growth in [13] is 99.4%; in [14], 103%; in experiment [15] it was 98.4%; in experiment [16], 89.4%; in experiment [17], 97.9%; in [18], 101%. For the same compound, the growth in experiment [19] was 83.5%; in experiment [20] it was 109%.
